Reference: PubChem BioAssay (NCI)
Compounds without any hit were thinned out: in the full panel of roughly 79,000, 15% have a hit. Active and inactive are the calls of the source. Rule as the data show it: active = growth inhibition above about 70%; inactive = the rest.

Columns and labels:
[1] = NCI Yeast Anticancer Drug Screen. Data for the wt1 strain (AID 149);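 also: 0% = growth of vehicle-treated wt1 cultures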; conditions: S. cerevisiae wt1 strain (SPY 50644) growth inhibition, active compounds read high
Method in brief: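 Using yeast strain wt1, compound-induced growth inhibition was determined against vehicle-treated cultures.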

[2] = NCI Yeast Anticancer Drug Screen. Data for the rad50EPP+ strain (AID 151);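 also: 0% = growth of vehicle-treated control cultures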; conditions: S. cerevisiae rad50 mutant strain, active compounds read high
Method in brief: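 rad50EPP+ yeast treated with test compounds. Readout: growth vs vehicle control.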

[3] = NCI Yeast Anticancer Drug Screen. Data for the mgt1 strain (AID 153); conditions: S. cerevisiae mgt1 mutant growth inhibition, active compounds read high
Method in brief: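 Growth inhibition relative to vehicle controls was scored for the mgt1 yeast strain after compound exposure.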

[4] = NCI Yeast Anticancer Drug Screen. Data for the rad50 strain (AID 155);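 also: 0% = growth of vehicle-only cultures of the same strain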; conditions: S. cerevisiae rad50 strain growth inhibition, active compounds read high
Method in brief: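 Relative growth inhibition (compound vs vehicle) was measured in yeast with a defined repair-gene alteration.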

[5] = NCI Yeast Anticancer Drug Screen. Data for the mec2-1 strain (AID 157); conditions: S. cerevisiae mec2-1 strain, active compounds read high
Method in brief: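 Growth inhibition is read against vehicle-treated controls after compound exposure of the mec2-1 yeast strain, which is defective in DNA damage repair or cell cycle control.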

[6] = NCI Yeast Anticancer Drug Screen. Data for the rad14 strain (AID 159);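 also: 0% = growth of vehicle-treated control cultures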; conditions: S. cerevisiae rad14 strain growth inhibition, active compounds read high
Method in brief: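 Screen for anticancer potential: a yeast strain altered in DNA damage repair is grown with compound, and reduced growth is quantified against vehicle controls.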

[7] = NCI Yeast Anticancer Drug Screen. Data for the sgs1 mgt1 strain (AID 161);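 also: 0% = growth of cultures given vehicle only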; conditions: S. cerevisiae sgs1 mgt1 strain, active compounds read high
Method in brief: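 Yeast cells carrying a defined DNA-repair defect were exposed to test compounds. Growth inhibition was measured relative to vehicle-treated controls.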

[8] = NCI Yeast Anticancer Drug Screen. Data for the CLN2oe strain (AID 163);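 also: 0% = growth of vehicle-only control cultures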; conditions: S. cerevisiae CLN2oe strain, active compounds read high
Method in brief: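 Compound-treated yeast; growth vs vehicle ctrl = % inhibition. Genetically altered strain (cell-cycle control).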

[9] = NCI Yeast Anticancer Drug Screen. Data for the cln2 rad14 strain (AID 165);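 also: 0% = growth equal to vehicle treated cultures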; conditions: S. cerevisiae cln2 rad14 strain, active compounds read high
Method in brief: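 Growth inhibition, relative to vehicle-treated controls, is the read-out. The test organism is a yeast strain with defined genetic alterations, cln2 rad14.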

[10] = NCI Yeast Anticancer Drug Screen. Data for the bub3 strain (AID 167); conditions: S. cerevisiae bub3 mutant strain, active compounds read high
Method in brief: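 Screening used yeast with an engineered genetic alteration affecting cell cycle control. Compound-exposed cultures were compared with vehicle cultures, and reduced growth was taken as inhibition.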

[11] = NCI Yeast Anticancer Drug Screen. Data for the wt2 strain (AID 169);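 also: 0% = growth of vehicle-treated yeast cultures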; conditions: S. cerevisiae wt2 strain growth inhibition, active compounds read high
Method in brief: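 Compound exposure of yeast; growth compared with vehicle controls; inhibition reported.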

[12] = NCI Yeast Anticancer Drug Screen. Data for the mlh1 strain (AID 171);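 also: 0% = growth of vehicle-treated control cultures of the same strain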; conditions: S. cerevisiae mlh1 strain growth inhibition, active compounds read high
Method in brief: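 Compounds are applied to a genetically altered yeast strain, and its growth is compared with that of vehicle-treated cultures to give percent inhibition.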

[13] = NCI Yeast Anticancer Drug Screen. Data for the mlh1 rad18 strain (AID 175); conditions: S. cerevisiae mlh1 rad18 strain growth inhibition, active compounds read high
Method in brief: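 Cells of a genetically altered yeast strain, deficient in DNA damage repair, were treated with compound. Their growth was then compared with that of vehicle-treated cultures to give inhibition.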

[14] = NCI Yeast Anticancer Drug Screen. Data for the rad18 strain (AID 177); conditions: S. cerevisiae rad18 mutant growth inhibition, active compounds read high
Method in brief: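 Compounds are applied to a repair-deficient yeast strain, and growth is compared with that of vehicle-treated cultures to give percent inhibition.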

[15] = at 5.0 µM (retest, dose inferred, filed as 0.5)
[16] = at 50.0 µM (retest, dose inferred, filed as 5.0)

Measured: growth inhibition

O=C1c2ccccc2C(=O)C1C(c1ccc(F)cc1)C1C(=O)c2ccccc2C1=O
active: [1]; at 100.0 µM 85% | [2]; at 100.0 µM 75% | [3]; at 100.0 µM 76% | [4]; at 50.0 µM 77.5% | [4]; at 100.0 µM 88% | [5]; [16] 81% | [5]; at 50.0 µM 75% | [5]; at 100.0 µM 83% | [6]; at 100.0 µM 82% | [8]; at 100.0 µM 86% | [9]; [16] 89% | [9]; at 50.0 µM 85.8% | [10]; [16] 87% | [10]; at 50.0 µM 79% | [10]; at 100.0 µM 83% | [11]; at 100.0 µM 81% | [12]; at 100.0 µM 82% | [13]; [16] 74% | [13]; at 50.0 µM 72.1% | [14]; at 100.0 µM 88%
inactive: [1]; at 1.2 µM 9% | [1]; at 3.7 µM 10% | [1]; at 11.0 µM 7% | [1]; at 33.0 µM 18% | [2]; at 1.2 µM -8% | [2]; at 3.7 µM 8% | [2]; at 11.0 µM 21% | [2]; at 33.0 µM 61% | [3]; at 1.2 µM 0% | [3]; at 3.7 µM -11% | [3]; at 11.0 µM -17% | [3]; at 33.0 µM 5% | [4]; at 1.2 µM 13% | [4]; at 3.7 µM 5% | [4]; [15] 21% | [4]; at 11.0 µM 7% | [4]; at 33.0 µM 28% | [4]; [16] 46% | [5]; at 1.2 µM -13% | [5]; at 3.7 µM -6% | [5]; [15] -14% | [5]; at 11.0 µM -14% | [5]; at 33.0 µM 6% | [6]; at 1.2 µM -20% | [6]; at 3.7 µM -20% | [6]; at 11.0 µM -52% | [6]; at 33.0 µM 0% | [7]; [15] 2% | [7]; [16] 41% | [7]; at 50.0 µM 56.2% | [8]; at 1.2 µM 6% | [8]; at 3.7 µM 0% | [8]; at 11.0 µM -1% | [8]; at 33.0 µM 34% | [9]; [15] 27% | [10]; at 1.2 µM -18% | [10]; at 3.7 µM -33% | [10]; [15] 17% | [10]; at 11.0 µM -34% | [10]; at 33.0 µM -17% | [11]; at 1.2 µM 1% | [11]; at 3.7 µM 2% | [11]; at 11.0 µM 1% | [11]; at 33.0 µM 22% | [12]; at 1.2 µM -17% | [12]; at 3.7 µM -15% | [12]; at 11.0 µM -16% | [12]; at 33.0 µM 5% | [13]; [15] 8% | [14]; at 1.2 µM -2% | [14]; at 3.7 µM -7% | [14]; at 11.0 µM 1% | [14]; at 33.0 µM 26%

O=C1c2ccc(O)cc2C(=O)c2c(O)ccc(O)c21
active: [1]; at 11.0 µM 94% | [1]; at 33.0 µM 97% | [1]; at 100.0 µM 93% | [2]; at 11.0 µM 93% | [2]; at 33.0 µM 93% | [2]; at 100.0 µM 88% | [3]; at 11.0 µM 78% | [3]; at 33.0 µM 93% | [3]; at 100.0 µM 91% | [4]; at 11.0 µM 87% | [4]; at 33.0 µM 95% | [4]; [16] 90% | [4]; at 50.0 µM 71.2% | [4]; at 100.0 µM 89% | [5]; at 11.0 µM 87% | [5]; at 33.0 µM 95% | [5]; [16] 93% | [5]; at 100.0 µM 89% | [6]; at 11.0 µM 93% | [6]; at 33.0 µM 95% | [6]; at 100.0 µM 91% | [7]; [16] 90% | [7]; at 50.0 µM 77.2% | [8]; at 11.0 µM 92% | [8]; at 33.0 µM 94% | [8]; at 100.0 µM 91% | [10]; at 33.0 µM 91% | [10]; [16] 92% | [10]; at 100.0 µM 88% | [11]; at 11.0 µM 92% | [11]; at 33.0 µM 96% | [11]; at 100.0 µM 90% | [12]; at 11.0 µM 88% | [12]; at 33.0 µM 94% | [12]; at 100.0 µM 91% | [13]; [16] 97% | [14]; at 11.0 µM 88% | [14]; at 33.0 µM 94% | [14]; at 100.0 µM 89%
inactive: [1]; at 1.2 µM 4% | [1]; at 3.7 µM 17% | [2]; at 1.2 µM 25% | [2]; at 3.7 µM 64% | [3]; at 1.2 µM 1% | [3]; at 3.7 µM 10% | [4]; at 1.2 µM 16% | [4]; at 3.7 µM 35% | [4]; [15] 53% | [5]; at 1.2 µM 9% | [5]; at 3.7 µM 28% | [5]; [15] 45% | [5]; at 50.0 µM 49.1% | [6]; at 1.2 µM 10% | [6]; at 3.7 µM 27% | [7]; [15] 50% | [8]; at 1.2 µM 7% | [8]; at 3.7 µM 21% | [10]; at 1.2 µM -2% | [10]; at 3.7 µM 0% | [10]; [15] 18% | [10]; at 11.0 µM 62% | [10]; at 50.0 µM 29% | [11]; at 1.2 µM 1% | [11]; at 3.7 µM 19% | [12]; at 1.2 µM 4% | [12]; at 3.7 µM 20% | [13]; [15] 48% | [13]; at 50.0 µM 68.7% | [14]; at 1.2 µM 6% | [14]; at 3.7 µM 17%

O=S(=O)(O)CC[S][Sn]([S]CCS(=O)(=O)O)([c]1ccccc1)[c]1ccccc1
inactive: [1]; at 1.2 µM -25% | [1]; at 3.7 µM 12% | [2]; at 1.2 µM -20% | [2]; at 3.7 µM -17% | [2]; at 11.0 µM -11% | [2]; at 33.0 µM -7% | [2]; at 100.0 µM -22% | [3]; at 1.2 µM -7% | [3]; at 3.7 µM 45% | [4]; at 1.2 µM -28% | [4]; at 3.7 µM 18% | [4]; [15] 22% | [5]; at 1.2 µM -21% | [5]; at 3.7 µM 11% | [5]; [15] 20%
active: [1]; at 11.0 µM 80% | [1]; at 33.0 µM 95% | [1]; at 100.0 µM 98% | [3]; at 11.0 µM 92% | [3]; at 33.0 µM 97% | [3]; at 100.0 µM 98% | [4]; at 11.0 µM 90% | [4]; at 33.0 µM 97% | [4]; [16] 97% | [4]; at 50.0 µM 88.5% | [4]; at 100.0 µM 97% | [5]; at 11.0 µM 81% | [5]; at 33.0 µM 97% | [5]; [16] 99% | [5]; at 50.0 µM 89.8%
